How the values were obtained:
[1] = test system: JNK3
[2] = test system: LATS1
[3] = test system: LCK
[4] = test system: LYN
[5] = test system: LIMK2
[6] = test system: LOK
[7] = test system: MAP2K3

Compound: Cc1cc(NC(=O)c2cccc(NC(=O)/C=C/CN(C)C)c2)ccc1Nc1nccc(-c2cccnc2)n1 [JNK-IN-7]
- Kinases covered [1]: JNK3

Compound: O=C(O)/C=C/C(=O)O.OCCCNc1nccc(-c2c(-c3ccc(F)cc3)nn3cc(C(F)(F)F)ccc23)n1 [GW569293E]
- Kinases covered [2]: LATS1

Compound: COc1cc2ncnc(Nc3cccc(Cl)c3F)c2cc1O[C@H]1CC[C@H]([C@@H]2NCCNC2=O)CC1 [BI00133844]
- Kinases covered [3]: LCK
- Kinases covered [4]: LYN

Compound: COc1cc(-c2cncc(-c3cnn(C4CCNCC4)c3)c2)cc(OC)c1OC [K05908]
- Kinases covered [3]: LCK

Compound: CCCCN(Cc1ccccc1)C(=O)c1ccc(S(=O)(=O)Nc2ccccc2)cc1 [TH257]
- Kinases covered [5]: LIMK2

Compound: COc1cc2ncnc(Nc3ccc(F)c(Cl)c3)c2cc1O[C@H]1CC[C@H](N)CC1 [BIBW3133BS]
- Kinases covered [6]: LOK

Compound: Nc1nccc(-c2c(-c3ccc(F)cc3)ncn2CCCN2CCOCC2)n1 [SB-216385]
- Kinases covered [7]: MAP2K3

Reference: paper PMC7826789 (International Journal of Molecular Sciences, 2021)
